Measurements as given in PubChem BioAssay (Tox21).
Values without a mark were called inactive. Results filed as inconclusive are left out. Where a call stands in place of a potency, no number is given. Calls of active or inactive are those of the source. Unless noted, the call rests on the fitted dose curve; in most records, active means well fitted curve in the direction sought with a large enough effect in the repeat runs; inconclusive means weak or mixed curves; inactive means no such curve, though single readings can be large; an effect the other way counts as inactive or inconclusive.

Assays:
[1] = qHTS assay to identify small molecule agonists of the hypoxia (HIF-1) signaling pathway - cell viability counter screen (AID 1224844; calls by dose curve; further: nearly all actives have a fitted effect of over 50% in size; further: potency means the concentration at half of the fitted maximal effect)
In short: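 In this counter screen, HRE-bla ME-180 cell viability after 17 hrs of compound exposure at 37C was read by CellTiter-Glo luminescence, multiplexed with the beta-lactamase reporter measurement.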

[2] = qHTS assay to identify small molecule agonists of the estrogen related receptor (ERR) signaling pathway from Tox21 library (AID 1224849; calls by dose curve; further: nearly all actives have a fitted effect of over 15% in size); settings: ERR reporter cell line, ONE-Glo luciferase, 18 h; at 92.4 µM (top of the series) unless noted
In short: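 Luciferase activity in ERR pathway reporter cells served as the agonist readout; exposure lasted 18 h at 37 C, with ONE-Glo detection after 30 min at room temperature.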

[3] = qHTS RealTime-Glo MT Cell Viability Assay in HepG2 cells - 24 hour (AID 1224867); further: nearly all actives have a fitted effect of over 50% in size; further: potency means the concentration at half of the fitted maximal effect
In short: (§1)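 Luminescence read-out: viable HepG2 cells reduce a prosubstrate to a NanoLuc substrate, giving a signal proportional to live cell number. Reads taken at 0, 8, 16, 24, 32 and 40 h of compound exposure at 37 C.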

[4] = qHTS RealTime-Glo MT Cell Viability Assay in HepG2 cells - 40 hour (AID 1224870); further: nearly all actives have a fitted effect of over 50% in size; further: potency means the concentration at half of the fitted maximal effect
In short: (§2)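 Real-time viability: cells seeded at 600 per well together with NanoLuc and cell-permeant prosubstrate, compounds added after 5 h incubation. Luminescence tracked at 0, 8, 16, 24, 32 and 40 h of exposure.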

[5] = qHTS RealTime-Glo MT Cell Viability Assay in HepG2 cells - 8 hour (AID 1224873); further: nearly all actives have a fitted effect of over 55% in size; further: potency means the concentration at half of the fitted maximal effect
In short: as §2

[6] = A CellTox Green Cytotoxicity Assay to monitor cytotoxicity in HEK293 cells - 24 hour (AID 1224875); further: nearly all actives have a fitted effect of over 45% in size; further: potency means the concentration at half of the fitted maximal effect
In short: (§3)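 Real-time, in one plate: 600 HEK293 cells/well with dead-cell DNA dye, pinned compound after 5 h, 37 C incubation over 40 h; viable cells give no appreciable fluorescence.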

[7] = qHTS RealTime-Glo MT Cell Viability Assay in HepG2 cells - 32 hour (AID 1224877); further: nearly all actives have a fitted effect of over 55% in size; further: potency means the concentration at half of the fitted maximal effect
In short: as §1

[8] = A CellTox Green Cytotoxicity Assay to monitor cytotoxicity in HepG2 cells - 24 hour (AID 1224878); further: nearly all actives have a fitted effect of over 45% in size; further: potency means the concentration at half of the fitted maximal effect
In short: (§4)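 Cytotoxicity was tracked as dead-cell DNA fluorescence in HepG2 cells treated with test compounds at 37 C; each time-point value comes from one kinetic series spanning 0, 8, 16, 24, 32 and 40 h.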

[9] = A CellTox Green Cytotoxicity Assay to monitor cytotoxicity in HepG2 cells - 40 hour (AID 1224879); further: nearly all actives have a fitted effect of over 40% in size; further: potency means the concentration at half of the fitted maximal effect
In short: as §4

[10] = qHTS assay to identify small molecule agonists of H2AX - cell viability counter screen (AID 1224847; calls by dose curve; further: nearly all actives have a fitted effect of over 30% in size; further: potency means the concentration at half of the fitted maximal effect)
In short: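 Quantitative HTS viability measurement: CHO-K1 wild-type cells in serum (10% FBS) medium, short 3 hr drug exposure at 37C with 0.76% DMSO, CellTiter-Glo luminescent detection.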

[11] = qHTS assay to identify small molecule antagonists of the estrogen related receptor (ERR) signaling pathway from Tox21 library (AID 1224848); further: nearly all actives have a fitted effect of over 50% in size; further: potency means the concentration at half of the fitted maximal effect
In short: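 Luciferase luminescence (ONE-Glo, 30 min room temperature) was the read-out. Cells of the NTP-supplied ERR line, 2,000 per well, were given 6 h at 37 C before compound addition in DMSO and 18 h exposure at 37 C.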

[12] = A CellTox Green Cytotoxicity Assay to monitor cytotoxicity in HEK293 cells - 0 hour (AID 1224869); further: nearly all actives have a fitted effect of over 50% in size
In short: as §3

[13] = A CellTox Green Cytotoxicity Assay to monitor cytotoxicity in HepG2 cells - 16 hour (AID 1224876); further: nearly all actives have a fitted effect of over 45% in size; further: potency means the concentration at half of the fitted maximal effect
In short: as §4

[14] = qHTS assay to identify small molecule agonists of the hypoxia (HIF-1) signaling pathway (AID 1224846; active means well fitted activation curve with a large enough effect in the signal ratio in the repeat runs, not every such curve was filed as active; the % refers to the signal ratio)
In short: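 ME-180 HRE-bla reporter cells; compounds in DMSO, 17 h at 37C; read-out beta-lactamase via CCF4-AM FRET.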

[15] = qHTS RealTime-Glo MT Cell Viability Assay in HEK293 cells - 32 hour (AID 1224868); further: nearly all actives have a fitted effect of over 50% in size; further: potency means the concentration at half of the fitted maximal effect
In short: (§5)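 Nonlytic real-time viability readout: viable cells convert prosubstrate to NanoLuc substrate, giving luminescence proportional to live cell number. HEK293, 600 cells/well, compound added after 5 h, continuous culture at 37 C.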

[16] = A CellTox Green Cytotoxicity Assay to monitor cytotoxicity in HEK293 cells - 40 hour (AID 1224871); further: nearly all actives have a fitted effect of over 45% in size; further: potency means the concentration at half of the fitted maximal effect
In short: as §3

[17] = qHTS RealTime-Glo MT Cell Viability Assay in HEK293 cells - 16 hour (AID 1224872); further: nearly all actives have a fitted effect of over 50% in size; further: potency means the concentration at half of the fitted maximal effect
In short: as §5

[18] = qHTS RealTime-Glo MT Cell Viability Assay in HEK293 cells - 40 hour (AID 1224874); settings: RealTime-Glo luminescence; max response: stronger effect = lower value; further: nearly all actives have a fitted effect of over 50% in size; further: potency means the concentration at half of the fitted maximal effect
In short: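 Kinetic, non-lysing viability readout. Seed HEK293 (600/well) with reagent, incubate 5 h at 37 C/5% CO2, pin 23 nL compound in DMSO, incubate at 37 C, read luminescence at 0, 8, 16, 24, 32, 40 h.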

[19] = qHTS assay to identify small molecule agonists of H2AX (AID 1224845; active means well fitted activation curve with a large enough effect in the signal ratio in the repeat runs, not every such curve was filed as active; the % refers to the signal ratio; further: potency means the concentration at half of the fitted maximal effect)
In short: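 Phospho-H2AX Ser139 measured by HTRF (ex 320 nm; em 665 and 620 nm) after 24 hr antibody incubation. Compounds, 15 concentrations, 0.76% DMSO, were applied to CHO-K1 cells for 3hr at 37C before lysis.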

Structure (SMILES) | Potency [1] | activity change, positive = activation [2] | Potency [3] | Potency [4] | Potency [5] | Potency [6] | Potency [7] | Potency [8] | Potency [9] | Potency [10] | Potency [11] | Potency [12] | Potency [13] | outcome [14] | Potency [15] | Potency [16] | Potency [17] | max response [18] [%] | Potency [18] | Potency [19]
Brc1cc2ccccc2c2ccccc12 | 44 µM (active) | -24% | inactive | inactive | inactive | inactive | inactive | inactive | 39.2 µM (active) | – | – | – | – | – | – | – | – | – | – | –
Cc1cc(O)ccc1O | – | -73.6% (active) | inactive | inactive | inactive | – | inactive | inactive | inactive | 51 µM (active) | inactive | inactive | inactive | – | – | – | – | – | – | –
Oc1cccc(O)c1O | inactive | 0.0681% | inactive | inactive | inactive | inactive | inactive | inactive | inactive | – | inactive | – | – | inactive | inactive | inactive | inactive | 1.23 | – | –
CC(=O)Nc1cc(S(=O)(=O)O)cc2cc(S(=O)(=O)O)c(N=Nc3ccccc3)c(O)c12 | inactive | -5.56% | inactive | – | inactive | inactive | inactive | inactive | inactive | 50.5 µM (active) | – | inactive | – | inactive | inactive | inactive | inactive | -17.9 | – | –
CCCC(C(=O)OCCN(CC)CC)(c1ccccc1)c1ccccc1 | – | -35.3% [at 42.5 µM] | – | inactive | inactive | – | inactive | – | – | – | 29.8 µM (active) | inactive | – | – | 21.3 µM (active) | – | – | – | 21.3 µM (active) | –
CC(C)COCC(CN(Cc1ccccc1)c1ccccc1)N1CCCC1 (stereo not drawn) | – | – | 23.9 µM (active) | 23.9 µM (active) | 23.9 µM (active) | 23.9 µM (active) | 21.3 µM (active) | 23.9 µM (active) | 19 µM (active) | 43.8 µM (active) | – | – | 21.3 µM (active) | – | 10.7 µM (active) | 21.3 µM (active) | 8.49 µM (active) | – | 10.7 µM (active) | 49.2 µM (active)
CN1C(=O)N(c2ccccc2Br)Cc2cnc(Nc3ccc4c(c3)OCC(CO)O4)nc21 (stereo not drawn) | inactive | -69.6% | – | – | – | inactive | – | – | – | 31.8 µM (active) | 8.63 µM (active) | inactive | inactive | – | 6.16 µM (active) | – | 6.92 µM (active) | – | 4.36 µM (active) | –
Nc1nc2ccc([N+](=O)[O-])cc2s1 | – | – | inactive | inactive | inactive | inactive | inactive | 43.6 µM (active) | 43.6 µM (active) | inactive | – | inactive | – | – | – | inactive | inactive | – | – | –
